Where “and” joins values, the source holds several entries; their conditions need not be identical. Equal entries are not always repeated. About 79,000 compounds went through this panel and 15% of them were active in at least one assay; those are over-represented in the sample as a whole. Where a structure was tested more than once in an assay, its records may differ in their call. Calls of active or inactive are those of the source. Cut-off read from the data, not from the text of the source: active = growth inhibition above about 70%; inactive = the rest.

One experiment is described as follows: NCI Yeast Anticancer Drug Screen. Data for the mlh1 rad18 strain (AID 175). The conditions noted are these: S. cerevisiae mlh1 rad18 strain growth inhibition; at 50.0 µM (retest, dose inferred, filed as 5.0); stronger effect = higher value. The gist of the method:
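In this whole-cell yeast screen, a strain with altered DNA damage repair is challenged with compound, and its growth is measured against matched vehicle-treated controls.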
Consider `c1ccc([CH2][Pb]([c]2ccccc2)([c]2ccccc2)[c]2ccccc2)cc1`, for which the growth inhibition was 97% (active).
Same read-out and setting: then `C[CH2][Sn][CH2]C.c1cc[c]([Ge]([c]2ccccc2)[c]2ccccc2)cc1.c1cc[c]([Sn]([c]2ccccc2)[c]2ccccc2)cc1`, with 97% (active); and `CCC1(C2=CCCCC2)C(=O)NC(=S)NC1=O`, with 79% (active).
With `N#CC(=C=N)N=C(F)C(C#N)=C(C#N)C#N`, the growth inhibition is 93% (active).
Still for that read-out and setting: then `N#C[SH2+].N#C[SH2+].N#C[SH2+].N#C[SH2+].[Cu+2].c1ccc(C[P+](c2ccccc2)(c2ccccc2)c2ccccc2)cc1`, with 97% (active).
As to `CC#N.FC(F)(F)C#CC(F)(F)F.FC(F)(F)C#CC(F)(F)F.FC(F)(F)C#CC(F)(F)F.[W]`, the growth inhibition was 99% (active).
The same measure, in the same setting: the value for `CC(C)c1cccc(C(C)C)c1NC(=O)C(=O)CC(=O)CC(c1ccccc1)c1c(O)c2ccccc2oc1=O` (stereo not drawn) was 7% (inactive).
Turning to `CCN(CCCl)c1ccc(/C=C/C2=[N+](C)c3ccccc3C2(C)C)c(C)c1`, the growth inhibition was 98% (active).
Same read-out and setting: the value for `Cc1cc(C)[n+](CCOc2ccc(/C(=C(/Cl)c3ccccc3)c3ccccc3)cc2)c(C)c1` was 82% (active).

Still in this experiment, the particulars now being: S. cerevisiae mlh1 rad18 strain growth inhibition; at 50.0 µM; stronger effect = higher value.
Turning to `Cc1cc(C)c(O)c(C)c1.[Hg]`, the growth inhibition is 99.5% (active).
Turning to `CC(O)C(=O)O.CC(O)C(=O)O.[Ni]` (stereo not drawn), the growth inhibition is 19.4% (inactive).
On to `CC(=O)OC1C(=O)OCC23CCC4(C)OC4C2OC2CC(OC(=O)/C=C/C=C/C(=O)OCCC1C)C3(C)C21CO1` (stereo not drawn), for which the growth inhibition was 92.3% (active).
Consider `CN1C(=O)CC[C@@]2(C)C1=CC[C@H]1[C@@H]3CC[C@H](O)[C@@]3(C)CC[C@@H]12`, for which the growth inhibition was 15.1% (inactive).
For the compound `CC[C@H](C)c1occ2c(O)c(C(=O)O)c(=O)cc-2c1C`, the growth inhibition is 81.2% (active).
`O=[N+]([O-])[O][Tl]([c]1ccccc1)[c]1ccccc1`: the growth inhibition was 8.3% (inactive).
Same read-out and setting: then `CCCC[CH2][Sn]([CH2]CCCC)[CH2]CCCC.CCCC[CH2][Sn]([CH2]CCCC)[CH2]CCCC`, with 99.1% (active); and `Nc1cc(Cl)ccc1C(=O)c1ccccc1Cl`, with 98.2% (active); and `CC(Br)CN1CCOCC1` (stereo not drawn), with 96.2% (active).
On the same count and under the same terms, the value for `C(CCC[Te][Te]CCCCCCOC1CCCCO1)CCOC1CCCCO1` (stereo not drawn) was 90% (active); that for `CN1CN(c2ccccc2)C2(CCN(C3Nc4ccccc4O3)CC2)C1=O` (stereo not drawn) was 45.6% (inactive).
Still for that read-out and setting: the value for `[CH3][Sn]([CH3])([Cl])[c]1cc[c]([Sn]([CH3])([CH3])[Cl])cc1` was 80.2% (active).
For `O=[C-]CCCCCC[C-]=O.[C-]#[O+].[C-]#[O+].[C-]#[O+].[C-]#[O+].[Fe+6].[Fe+6].[c-]1[c-][c-][cH-][c-]1.[c-]1[c-][c-][cH-][c-]1`, the growth inhibition was 93.1% (active).
Same read-out and setting: the value for `CCOC(=O)NC(=S)[S][Sb]([S]C(=S)NC(=O)OCC)[S]c1nc2ccc(N=Nc3ccc(NS(=O)(=O)c4ccc(NC(=O)C(N5CC5)(N5CC5)N5CC5)cc4)cc3)cc2s1` was 99.2% (active).
On the same count and under the same terms, the value for `CCC[N+](CCC)(CCC)CCC.N#CN=C([SH2+])[SH2+].N#CN=C([SH2+])[SH2+].[Pt+2]` was 49.9% (inactive); that for `CCCCCCCC/C=C\CCCCCCCCN1CC(C(=O)[O][Pb]([CH2]C)([CH2]C)[CH2]C)CC1=O` (stereo not drawn) was 65.7% (inactive); that for `O=c1[nH]cc(Cn2cnc3ncccc3c2=O)c(=O)[nH]1` was -16.5% (inactive).
For `CC(C)(C)C1=CC(=C/C=C/c2cc(C(C)(C)C)[o+]c(C(C)(C)C)c2)C=C(C(C)(C)C)O1`, the growth inhibition was 37.5% (inactive).
Same read-out and setting: then `S=C(S)N1CCCCC1`, with 52.8% (inactive) and 70.8% (active) and 59.6% (inactive).
As for `CN[C@H]1C[C@@H]2O[C@@](C)([C@H]1OC)n1c3ccccc3c3c4c(c5c6ccccc6n2c5c31)C(=O)NC4`, the growth inhibition is 91.8% (active).
For `CC(C)(C)OOC(=O)c1ccccc1`, the growth inhibition was 75.3% (active).
Still for that read-out and setting: the value for `ClCCN(CCCl)CCN1c2ccccc2Sc2ccc3ccccc3c21` was 83.5% (active).
Same read-out and setting: then `CCOC(=O)c1ccccc1N`, with -17.9% (inactive); and `Cn1cnc(C(=N)[Se])c1N`, with 67.7% (inactive); and `Cc1ccc(NP(=O)(Oc2ccccc2)N(CCCl)CCCl)cc1` (stereo not drawn), with 54.6% (inactive).
On the same count and under the same terms, the value for `CCOC(=O)C1=C(C)NC(=O)NC1c1ccc(N(CCCl)CCCl)cc1Cl` (stereo not drawn) was 78.5% (active).
For `ClC(C[n+]1ccccc1)c1ccccc1` (stereo not drawn), the growth inhibition is 60.6% (inactive) and 4.6% (inactive).
As for `CCCCCCCC1(c2ccc(N)cc2)CCC(=O)NC1=O` (stereo not drawn), the growth inhibition is 37.1% (inactive).
On the same count and under the same terms, the value for `COC(=O)C(CCCN=C(N)N[N+](=O)[O-])NC(=O)c1ccc2c(c1O)C(=O)c1ccccc1C2=O` (stereo not drawn) was 66.2% (inactive).
On the same count and under the same terms, then `Cc1cc(N(CCCl)CCCl)ccc1CN1CCCN(Cc2ccc(N(CCCl)CCCl)cc2C)C1c1ccc(N(CCCl)CCCl)cc1C`, with 98.6% (active); and `c1ccc([CH2][Pb]([c]2ccccc2)([c]2ccccc2)[c]2ccccc2)cc1`, with 99.2% (active).
As for `C[CH2][Sn][CH2]C.c1cc[c]([Ge]([c]2ccccc2)[c]2ccccc2)cc1.c1cc[c]([Sn]([c]2ccccc2)[c]2ccccc2)cc1`, the growth inhibition was 98.8% (active).
Take `CCC1(C2=CCCCC2)C(=O)NC(=S)NC1=O`: the growth inhibition is 25.5% (inactive) and 85% (active).
On to `N#CC(=C=N)N=C(F)C(C#N)=C(C#N)C#N`, for which the growth inhibition was 94.8% (active).
On the same count and under the same terms, the value for `N#C[SH2+].N#C[SH2+].N#C[SH2+].N#C[SH2+].[Cu+2].c1ccc(C[P+](c2ccccc2)(c2ccccc2)c2ccccc2)cc1` was 97.2% (active).
Regarding `CC#N.FC(F)(F)C#CC(F)(F)F.FC(F)(F)C#CC(F)(F)F.FC(F)(F)C#CC(F)(F)F.[W]`, the growth inhibition was 99.3% (active).
For the compound `CC(C)c1cccc(C(C)C)c1NC(=O)C(=O)CC(=O)CC(c1ccccc1)c1c(O)c2ccccc2oc1=O` (stereo not drawn), the growth inhibition was 58.6% (inactive).
Still for that read-out and setting: then `CCN(CCCl)c1ccc(/C=C/C2=[N+](C)c3ccccc3C2(C)C)c(C)c1`, with 60.8% (inactive); and `Cc1cc(C)[n+](CCOc2ccc(/C(=C(/Cl)c3ccccc3)c3ccccc3)cc2)c(C)c1`, with 89.8% (active).

The record behind these values is PubChem BioAssay (NCI).
